The record followed here is PubChem BioAssay (NCATS).

Experiment [1] can be described thus: qHTS of pediatric cancer cell lines to identify multiple opportunities for drug repurposing: Primary screen for SK-N-SH cells (AID 1347098). Also: nearly all actives have a fitted effect of over 65% in size. Also: potency is read from the fitted curve at half-maximal effect. A digest of the protocol:
(§1)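 Cells (500-1,000/well) rested 5 h, then received compounds for 48 h; metabolically active cells were measured by CellTiter-Glo luminescence. Final concentrations spanned up to 46 µM (MIPE, 11-point) or 0.59 nM-46 µM (NPC, 8-point) in primary screens, 11-point in follow-ups.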
In general terms: In qHTS, concentration-response curves come from the screen itself.

Experiment [2] is described as follows: qHTS of pediatric cancer cell lines to identify multiple opportunities for drug repurposing: Primary screen for NB1643 cells (AID 1347099). Also: nearly all actives have a fitted effect of over 50% in size. Also: potency is read from the fitted curve at half-maximal effect. The method in brief: (§2)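 Following a 5-hour attachment period, cells at 500-1,000/well received compounds and were cultured for 48 hours. CellTiter-Glo was added and luminescence read to estimate viable, metabolically active cells.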

The nature of experiment [3]: qHTS of pediatric cancer cell lines to identify multiple opportunities for drug repurposing: Primary screen for LAN-5 cells (AID 1347100). Also: potency is read from the fitted curve at half-maximal effect. The method in brief:
as §1

Experiment [4] can be described thus: qHTS of pediatric cancer cell lines to identify multiple opportunities for drug repurposing: Primary screen for OHS-50 cells (AID 1347103). Also: nearly all actives have a fitted effect of over 40% in size. Also: potency is read from the fitted curve at half-maximal effect. The method in brief: as §1
Experiment [5] is described as follows: qHTS of pediatric cancer cell lines to identify multiple opportunities for drug repurposing: Primary screen for RD cells (AID 1347104). Also: nearly all actives have a fitted effect of over 55% in size. Also: potency is read from the fitted curve at half-maximal effect. The method in brief: as §2
Experiment [6] in a line: qHTS of pediatric cancer cell lines to identify multiple opportunities for drug repurposing: Primary screen for MG 63 (6-TG R) cells (AID 1347105). Also: nearly all actives have a fitted effect of over 50% in size. Also: potency is read from the fitted curve at half-maximal effect. A digest of the protocol: as §2
Experiment [7] in a line: qHTS of pediatric cancer cell lines to identify multiple opportunities for drug repurposing: Primary screen for control Hh wild type fibroblast cells (AID 1347106).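 Also: series mostly up to about 46 µM; a drop in luminescence marks cytotoxicity and a rise apparent proliferation; nearly all actives have a fitted effect of over 55% in size.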 A digest of the protocol:
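Cells (500-1,000/well) in growth media were settled 5 h at 37 degrees C, then given compounds for 48 h. Viability was read as CellTiter-Glo luminescence. Primary runs used MIPE at 11 points (0.78 nM-46 µM) and NPC at 8 points (0.59 nM-46 µM); follow-ups used 11 points.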

Experiment [8] is described as follows: qHTS of pediatric cancer cell lines to identify multiple opportunities for drug repurposing: Primary screen for Rh30 cells (AID 1347107). Also: series mostly up to about 46 µM; nearly all actives have a fitted effect of over 75% in size. The method in brief: as §1
Experiment [9] can be described thus: qHTS of pediatric cancer cell lines to identify multiple opportunities for drug repurposing: Primary screen for BT-12 cells (AID 1347101). Also: nearly all actives have a fitted effect of over 25% in size. A digest of the protocol:
as §1

The nature of experiment [10]: qHTS of pediatric cancer cell lines to identify multiple opportunities for drug repurposing: Primary screen for Rh18 cells (AID 1347102). Also: nearly all actives have a fitted effect of over 65% in size. The method in brief:
as §1

Results filed as inconclusive are left out. Active and inactive are the calls of the source. Calls follow the shape of the dose curve; as a rule, active = well fitted curve in the direction sought with a large enough effect; inconclusive = small, poorly fitted or top-dose-only effect, or another doubt; inactive = no such curve, though single readings can be large; an effect the other way counts as inactive or inconclusive.

In the case of `CC(C(=O)c1ccccc1)N(C)C` (stereo unspecified), the Potency result in experiment [1], in experiment [2], in experiment [3], in experiment [4], in [5] and in experiment [6] was “inactive” throughout. Further, the call in experiment [7] and in experiment [8] was inactive.

Regarding `ClCCN1CCCC1`, the Potency entry in experiment [1], in [2], in experiment [3], in [4], in experiment [5] and in experiment [6] was “inactive” each time. The outcome in experiment [7] and in experiment [8] was inactive.

On to `CCN(CC)CCc1c[nH]c2ccccc12`, for which the Potency entry in [2], in experiment [3], in experiment [9], in [10], in [5] and in [6] was “inactive” throughout. The molecule was called inactive in [7] and in [8].

As to `CCc1cc2c(s1)-n1c(C)nnc1CN=C2c1ccccc1Cl`, the Potency result in experiment [2], in [3], in experiment [9], in experiment [10], in experiment [5] and in experiment [6] was “inactive” in each case. The molecule was called inactive in experiment [7] and in [8].

For the molecule `C[C@]12CC[C@@H]3c4ccc(OC(=O)N(CCCl)CCCl)cc4CC[C@H]3[C@@H]1CC[C@@H]2O`, the Potency result in experiment [1], in [2], in experiment [3], in experiment [5] and in experiment [6] was “inactive” throughout. Further, the molecule was called inactive in experiment [7] and in experiment [8].

As for `CCN[C@@H](C)Cc1cccc(C(F)(F)F)c1`, the Potency result in experiment [2], in experiment [3], in experiment [9], in experiment [10], in experiment [4] and in experiment [5] was “inactive” each time. Also, the Potency result in experiment [6] is “inactive”. In addition, the molecule was called inactive in experiment [7] and in [8].

Take `COC(=O)[C@@H](N)CCCN/C(N)=N/[N+](=O)[O-]`: the Potency result in experiment [2], in experiment [3], in experiment [9], in experiment [10], in experiment [4] and in [5] was “inactive” throughout. The Potency result in experiment [6] was “inactive”. The call in [7] and in [8] was inactive.

On to `O=C(O)c1ccc(=O)[nH]c1`, for which the Potency result in experiment [1], in experiment [2], in experiment [3], in experiment [4], in experiment [5] and in [6] was “inactive” throughout. In addition, the result in [7] and in [8] was inactive.

Regarding `CCCCCCCCCC(=O)O[C@H]1CC[C@H]2[C@@H]3CCC4=CC(=O)CC[C@@H]4[C@H]3CC[C@]12C`, the Potency entry in experiment [2], in experiment [3], in [9], in [10], in experiment [4] and in experiment [5] was “inactive” throughout. In addition, the Potency result in experiment [6] is “inactive”. The call in experiment [7] and in experiment [8] was inactive.

With `CN1CCC(O)(c2ccc(F)cc2)C(C(=O)c2ccc(F)cc2)C1` (stereo unspecified), the Potency result in experiment [2], in experiment [3], in experiment [9], in [10], in [4] and in [5] was “inactive” each time. The Potency entry in experiment [6] was “inactive”. The molecule was classed as inactive in experiment [7] and in experiment [8].

Turning to `CCCN(CCC)C(=O)Cc1c(-c2ccc(Cl)cc2)nc2ccc(Cl)cn12`, the Potency result in experiment [1], in experiment [3], in experiment [10], in [5] and in experiment [6] was “inactive” throughout. In addition, the outcome in [7] and in [8] was inactive.

In the case of `O=C(Nc1ccc(Br)cc1)c1cc(Br)cc(Br)c1O`, the Potency in [1] is 34.4 µM (active); in experiment [2], 9.44 µM (active); in [4], 21.9 µM (active); in experiment [6] it was 33.5 µM (active). The Potency entry in experiment [10] was “inactive”. Also, in experiment [7], the result was inactive.

Regarding `Nc1nc(N)nc(NC2CC2)n1`, the Potency result in [2], in experiment [3], in experiment [9], in experiment [10], in experiment [4] and in experiment [5] was “inactive” each time. The Potency entry in experiment [6] was “inactive”. For the same molecule, the call in experiment [7] and in [8] was inactive.

As to `COC1CC(=C(c2cccs2)c2cccs2)C[N+](C)(C)C1` (stereo unspecified), the Potency entry in experiment [1], in [2], in experiment [3], in experiment [4], in [5] and in [6] was “inactive” in each case. The molecule was called inactive in experiment [7] and in [8].

Regarding `COP(=S)(OC)SCN1C(=O)c2ccccc2C1=O`, the Potency result in experiment [1], in [3], in experiment [4], in experiment [5] and in experiment [6] was “inactive” in each case. Also, the outcome in experiment [7] and in experiment [8] was inactive.

Consider `CC(NC(C)(C)C)C(=O)c1cccc(Cl)c1` (stereo unspecified), for which the Potency result in experiment [1], in experiment [2], in experiment [3], in experiment [10], in [4] and in experiment [5] was “inactive” in each case. Further, the Potency result in experiment [6] was “inactive”. The call in [7] and in experiment [8] was inactive.

For `CCC1(c2ccc(N)cc2)CCC(=O)NC1=O` (stereo unspecified), the Potency entry in experiment [1], in experiment [2], in experiment [3], in experiment [10], in experiment [4] and in experiment [5] was “inactive” each time. For the same molecule, the Potency entry in experiment [6] was “inactive”. For the same molecule, the result in experiment [7] and in [8] was inactive.

`CCC1(c2ccccc2)C(=O)N(COC)C(=O)N(COC)C1=O`: the Potency result in experiment [1], in experiment [2], in experiment [3], in experiment [4], in [5] and in [6] was “inactive” in each case. The call in experiment [7] and in [8] was inactive.

Take `CCN(CCO)CCn1c(Cc2ccccc2)nc2c1c(=O)n(C)c(=O)n2C`: the Potency result in [2], in experiment [3], in experiment [9], in experiment [4], in [5] and in experiment [6] was “inactive” throughout. Also, the molecule was classed as inactive in experiment [7] and in [8].

On to `C[C@]12CCC(=O)C=C1CC[C@@H]1[C@@H]2CC[C@@]2(C)[C@H]1CC[C@]2(C)O`, for which the Potency entry in experiment [1], in experiment [2], in experiment [3], in experiment [10] and in experiment [5] was “inactive” in each case. Also, the molecule was called inactive in experiment [7] and in [8].

Consider `CC1(C)C(C=C(Cl)Cl)C1C(=O)OC(C#N)c1cccc(Oc2ccccc2)c1` (stereo unspecified), for which the Potency result in [2], in experiment [3], in experiment [9], in experiment [10], in [4] and in experiment [5] was “inactive” each time. Moreover, in experiment [6], the Potency entry is “inactive”. Further, the call in [7] and in experiment [8] was inactive.

For the molecule `C[C@]12CC[C@H]3[C@@H](CC[C@@]45O[C@H]4C(O)=C(C#N)C[C@]35C)[C@H]1CC[C@H]2O`, the Potency in experiment [1] was 12.1 µM (active); in experiment [2], 13.2 µM (active); in experiment [3], 16.6 µM (active); in [5], 29.6 µM (active). Further, the Potency result in experiment [4] is “inactive”. Also, the call in [7] was inactive.

On to `COc1cccc(C(=O)CCN[C@@H](C)[C@H](O)c2ccccc2)c1`, for which, in experiment [1], the Potency is 30.7 µM (active). The Potency result in [10] was “inactive”. Further, in experiment [7], the molecule was classed as inactive.

Consider `O=C1OC(c2ccc(O)c(S(=O)(=O)O)c2)(c2ccc(O)c(S(=O)(=O)O)c2)c2c(Br)c(Br)c(Br)c(Br)c21`, for which the Potency entry in experiment [1], in [2], in experiment [3], in [4], in experiment [5] and in experiment [6] was “inactive” throughout. Further, the molecule was called inactive in experiment [7] and in experiment [8].

In the case of `C=CCC1(C(C)CC)C(=O)NC(=O)NC1=O` (stereo unspecified), the Potency result in experiment [2], in [3], in experiment [9], in experiment [10], in experiment [4] and in experiment [5] was “inactive” each time. Further, the Potency entry in [6] was “inactive”. Also, the result in experiment [7] and in experiment [8] was inactive.

For `O=c1oc2ccccc2c(O)c1Cc1c(O)c2ccccc2oc1=O`, the Potency entry in [2], in [3], in experiment [9], in [10], in experiment [4] and in experiment [5] was “inactive” throughout. Further, in [6], the Potency result is “inactive”. Moreover, the result in [7] and in experiment [8] was inactive.

Consider `NC(=O)c1cc([N+](=O)[O-])cc([N+](=O)[O-])c1`, for which the Potency entry in experiment [2], in experiment [3], in experiment [9], in experiment [4], in experiment [5] and in experiment [6] was “inactive” in each case. Also, the result in experiment [7] and in [8] was inactive.

With `CC(C)c1c(CN(C)C(C)Cc2ccccc2)n(C)n(-c2ccccc2)c1=O` (stereo unspecified), the Potency result in experiment [1], in experiment [2], in [3], in experiment [4], in [5] and in experiment [6] was “inactive” each time. The result in experiment [7] and in experiment [8] was inactive.
